Screen size: about 87,000 compounds; about 360 (0.41%) were called active. This is one part of a sample in which actives are shown more often than they occur. A number with no mark means an inactive call. No stated cut-off is given here; in the data, active means cytotoxicity above about 50%; inactive means the rest.

This assay can be described thus: cytotoxicity in HT1080 fibrosarcoma cells, cell-based, fluorescence readout (AID 620).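 Further: cells exposed to compound overnight then 4 h with Alamar Blue; 0% = vehicle DMSO and 100% = killing control.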 The note with it: HT1080 viability, at 10 µM, active compounds read high.
`COc1ccc(S(=O)(=O)N2CCN(S(=O)(=O)c3ccc4c(c3)OCCO4)CC2)cc1`: the cytotoxicity was 2.3%.

As to `O=C1NC(c2ccccc2)=C(c2nc3ccccc3s2)C(c2ccc(F)cc2)N1` (centres undefined), the cytotoxicity is -3.1%.

With `Brc1ccc(C2C3=C(Nc4ncnn42)c2ccccc2OC3c2ccncc2)cc1` (centres undefined), the cytotoxicity is 44.4%.

As to `O=C(c1cccs1)c1no[n+]([O-])c1C(=O)c1cccs1`, the cytotoxicity is 73.8% (active).

For the compound `CCCC(C)C1C(C#N)=C(N)Oc2cc(C)oc(=O)c21` (centres undefined), the cytotoxicity is 0.8%.

As to `CCOc1ccc2nc(NC(=O)C3CCN(c4cnccn4)CC3)sc2c1`, the cytotoxicity is -5.6%.

Turning to `Cc1ccc2[nH]c3c(=O)n(CCCN4CCOCC4)cnc3c2c1`, the cytotoxicity is -1.5%.

Take `O=C(COc1ccccc1)N1CCN(S(=O)(=O)c2ccc(Cl)cc2)CC1`: the cytotoxicity was 17.2%.

In the case of `CCN(CC)c1ccc2c(c1)OC(N)=C(C#N)C2c1cccnc1` (centres undefined), the cytotoxicity is 67.5% (active).

As for `CCOC(=O)c1csc(NC(=O)C2CCCCC2)n1`, the cytotoxicity is -6.3%.

With `CCn1c(CSc2nc3ccccc3n2C)nc2ccccc21`, the cytotoxicity is 27.6%.

As to `COC(=O)NCC(c1cccnc1)N1CCOCC1` (centres undefined), the cytotoxicity is 2.8%.

Consider `COCCn1c(N)c(S(=O)(=O)c2cccs2)c2nc3ccccc3nc21`, for which the cytotoxicity is 11%.

`CCCCNC(=O)c1cc2c(=O)n3cccc(C)c3nc2n(Cc2ccccc2)c1=N`: the cytotoxicity was 19.2%.

On to `COc1ccc(NC(=O)c2nc3nccc(C)n3n2)cn1`, for which the cytotoxicity was 10.5%.

On to `O=C1NC(c2ccccc2)C(C(=O)c2cccs2)=C1O` (centres undefined), for which the cytotoxicity was -9.1%.

With `c1ccc(CCn2c(C3CC3)nc3ccccc32)cc1`, the cytotoxicity is -16.9%.

As to `O=C(CSCCc1ccccn1)Nc1ccccn1`, the cytotoxicity was 3.4%.

As for `OC(CCCCN1CCCCC1)c1ccccc1` (centres undefined), the cytotoxicity was -4.7%.

As for `COc1ccccc1N1CCN(C(=O)c2ccc(Cl)c(S(=O)(=O)NCc3ccco3)c2)CC1`, the cytotoxicity was 56.3% (active).

Turning to `Cc1cccc(Nc2nn3c(=O)c4ccccc4nc3s2)c1`, the cytotoxicity was 6.1%.

For the compound `CCOC(=O)C1CCCN(Cc2ccccc2OCC)C1` (centres undefined), the cytotoxicity is 8.9%.

Take `O=C(CSc1nnc(-c2cccs2)o1)c1cccs1`: the cytotoxicity was 25.4%.

On to `CCCCn1c(N)c(N(CC)C(=O)c2ccc3c(c2)S(=O)(=O)c2ccccc2C3=O)c(=O)[nH]c1=O`, for which the cytotoxicity is -1.2%.

For the compound `CCn1c(CC(=O)Nc2ccccc2)nnc1SCC(=O)Nc1ccccc1C(=O)OC`, the cytotoxicity is 0.7%.

With `C=CCn1c(SCc2c(C)noc2C)nc2cc(C(=O)O)ccc2c1=O`, the cytotoxicity is 25.6%.

In the case of `CCCCCCCCCn1c2c(c(=N)c3c1CCC3)CCC2`, the cytotoxicity was 51.6% (active).

Take `Cc1nc2ccccc2n1-c1nc(-c2ccco2)cc(C(F)(F)F)n1`: the cytotoxicity is 65.2% (active).

Turning to `CCOC(=O)c1[nH]c(C)c(C(=O)Nc2ccc(C)c(Cl)c2)c1C`, the cytotoxicity is 22.7%.

As to `Cc1cc(=O)oc(C)c1C(=O)N1CCN(c2ccc(F)cc2)CC1`, the cytotoxicity was 5.9%.

With `Cc1ccccc1NC(=O)c1cccc2nccnc12`, the cytotoxicity is -4.6%.

For `Cc1cc(C(=O)OCC(=O)NCc2ccco2)c(C)n1-c1ccccc1`, the cytotoxicity is 62.1% (active).

Take `CCOc1ccc(NC(=O)CSc2nnc(-c3ccco3)n2C)cc1`: the cytotoxicity was -3.7%.

In the case of `Cc1nn(C)c(C)c1NC(=O)c1ccnn1C`, the cytotoxicity was -16.7%.

In the case of `c1ccc(-c2cc(-c3nc(-c4ccccn4)no3)c3ccccc3n2)cc1`, the cytotoxicity is -10.1%.

For the compound `CCOC(=O)c1[nH]c(C)c(C(=O)Nc2cc(Cl)ccc2C)c1C`, the cytotoxicity is 52% (active).

On to `Cc1nc2ccc(NC(=O)Cc3ccsc3)cc2s1`, for which the cytotoxicity was -7.3%.

In the case of `COC(=O)c1ccccc1NC(=O)CSc1nc(-c2ccco2)cc(C(F)(F)F)n1`, the cytotoxicity is 52.3% (active).

With `Cc1cc(C)c(C)c(S(=O)(=O)NCc2ccco2)c1C`, the cytotoxicity was 24.4%.

Consider `O=C(O)CNc1nc(-c2ccccc2)nc2ccccc12`, for which the cytotoxicity was -10.9%.

For the compound `COc1cccc(NC(=O)c2ccccc2-c2nc(-c3ccc(Cl)cc3)no2)c1`, the cytotoxicity was 16.9%.

As to `O=C(CCc1nc(-c2ccccc2)no1)NCc1ccco1`, the cytotoxicity was 6.9%.

Take `O=C(NCC(c1cccnc1)N1CCN(c2ccccc2)CC1)OCc1ccccc1` (centres undefined): the cytotoxicity is 3.4%.

As for `CN1CCN(CCCN2c3ccccc3Sc3ccc(C(F)(F)F)cc32)CC1`, the cytotoxicity is 7.7%.

As to `c1ccc(CNc2nc3ccccc3[nH]2)cc1`, the cytotoxicity is 4.5%.

For `CSc1nnc(-c2ccccc2)o1`, the cytotoxicity is -3.8%.

Take `O=C1NCCCC1C(=O)N1CCN(C(=O)c2ccco2)CC1` (centres undefined): the cytotoxicity is 1.1%.

Take `Cc1oc(C(=O)O)cc1COc1ccc2c(C)cc(=O)oc2c1`: the cytotoxicity was -7.7%.

As to `CCn1c(=O)n(CC)c2cc(S(=O)(=O)N3CCc4ccccc43)ccc21`, the cytotoxicity was 71.3% (active).

Take `COCCOC(=O)c1[nH]c2c(c1C)C(=O)CC(c1ccc(N(C)C)cc1)C2` (centres undefined): the cytotoxicity was -0.7%.

As for `COc1ccccc1-c1nnc(Nc2nc3c(OC)cccc3s2)o1`, the cytotoxicity was 51.8% (active).

For `Cc1cccc(N(C)C(=O)COc2cc(=O)n(C)c3ccccc23)c1`, the cytotoxicity is 2%.

On to `CCN(CC)c1ccc(C(=S)N2CCN(c3ccccc3)CC2)cc1`, for which the cytotoxicity is -2.9%.

In the case of `Cc1ccccc1NS(=O)(=O)c1ccc(F)cc1`, the cytotoxicity is 6.2%.

For the compound `CN(C)CCNC(=O)c1coc(=O)c(Br)c1`, the cytotoxicity was -5.5%.

Turning to `CC(C)N=C(NC#N)SCc1ccccc1`, the cytotoxicity was 0.9%.

On to `COc1ccc(NC(=O)c2cc(CN3C(=O)c4ccccc4C3=O)ccc2OC)cn1`, for which the cytotoxicity is -0.1%.

`CCCCS(=O)(=O)/C=C\C=C/S(=O)(=O)CCCC`: the cytotoxicity is 94% (active).

As for `Cc1cccc(-c2nnc3n2N=C(c2ccccc2)CS3)c1`, the cytotoxicity was 5.5%.

On to `COc1ccccc1N1CCN(C(=O)C2CCN(S(=O)(=O)c3ccccc3)CC2)CC1`, for which the cytotoxicity was -0.7%.

For the compound `CC1(C)Cc2nc3sc4c(=O)n(CC(=O)NCc5ccco5)cnc4c3cc2CO1`, the cytotoxicity is 15.9%.

Consider `CN(C)S(=O)(=O)c1cccc(-c2nnc(-c3ccccc3)o2)c1`, for which the cytotoxicity is -8%.

With `Cn1c(-c2sc(=S)n(-c3ccccc3)c2N)nc2ccccc21`, the cytotoxicity was -7.2%.

Regarding `O=S(=O)(O/N=C1\CCCc2ccccc21)c1ccccc1`, the cytotoxicity is 21.4%.

(Values after PubChem BioAssay AID620 (Sanford-Burnham Center for Chemical Genomics, 2007).)
